Bioassay records (PubChem BioAssay)
Giardia FBPA inh = inhibitors of Giardia lamblia fructose-1,6-bisphosphate aldolase; A8B2U2; purified Giardia FBPA; Potency, µM (doses to about 59.6 µM), for inactives: at the highest dose activity, negative = inhibition, most hits filed as inhibitors; 290,000 compounds, 0.71% hits; AID 2451; further: nearly all actives have a fitted effect of over 55% in size
Target sequence (A8B2U2 whole entry, looked up): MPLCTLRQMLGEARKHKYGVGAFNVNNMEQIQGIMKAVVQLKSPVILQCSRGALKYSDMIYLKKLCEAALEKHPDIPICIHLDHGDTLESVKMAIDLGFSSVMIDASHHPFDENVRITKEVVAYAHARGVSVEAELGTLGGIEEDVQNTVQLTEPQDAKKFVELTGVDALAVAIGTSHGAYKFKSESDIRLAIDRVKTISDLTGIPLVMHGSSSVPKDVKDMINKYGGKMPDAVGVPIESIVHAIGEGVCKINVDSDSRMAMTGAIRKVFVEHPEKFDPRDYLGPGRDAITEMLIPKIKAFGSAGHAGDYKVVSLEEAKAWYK
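40 nM FBPA preincubated 10 min at RT with compound (up to 57.5 uM final), then substrate plus GAPDH/TPI/NAD/arsenate coupling and diaphorase/resazurin added. Fluorescence read after 20 min at RT, 525/598 nm.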
AmpC no deterg = AmpC beta-lactamase inhibition without detergent; P00811; AmpC nitrocefin hydrolysis, absorbance 480 nm, 0.0001% Triton; Potency, µM (titrated, usually from 57.1 µM), for inactives: at the highest dose activity change, negative = inhibition, usual class: inhibitors; 330,000 compounds, 0.52% hits; AID 485341;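 further: plate controls were no compound for no effect and no enzyme for full effect; nearly all actives have a fitted effect of over 20% in size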
Target sequence (P00811 whole entry, looked up): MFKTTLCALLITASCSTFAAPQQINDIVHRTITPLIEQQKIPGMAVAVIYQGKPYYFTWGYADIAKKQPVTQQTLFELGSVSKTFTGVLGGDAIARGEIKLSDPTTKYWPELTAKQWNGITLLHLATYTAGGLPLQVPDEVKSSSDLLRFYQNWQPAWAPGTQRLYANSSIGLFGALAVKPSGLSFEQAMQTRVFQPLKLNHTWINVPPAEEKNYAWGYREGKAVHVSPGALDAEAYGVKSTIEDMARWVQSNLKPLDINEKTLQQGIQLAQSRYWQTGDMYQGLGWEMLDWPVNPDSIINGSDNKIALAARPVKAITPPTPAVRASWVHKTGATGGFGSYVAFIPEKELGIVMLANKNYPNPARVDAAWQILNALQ
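20 mM phosphate pH 7.0 + 0.01% (detergent screen) or 0.0001% Triton X-100; 5.3 nM AmpC reagent; cpd preinc 15 min RT; nitrocefin (800 uM stock) to start; A480 q20 s × 4 min; Activity was normalised to no-enzyme and no-compound control wells.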
Sm TGR inh = blocks Schistosoma mansoni thioredoxin glutathione reductase; purified TGR, DTNB reduction, TNB absorbance 405 nm; Q962Y6; Potency, µM (doses to about 114 µM), for inactives: top-dose activity change, negative = inhibition, hits mostly inhibitors; 360,000 compounds, 3% hits; further: nearly all actives have a fitted effect of over 60% in size
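Kinetic colorimetric format: TGR-catalysed, NADPH-driven DTNB reduction monitored via TNB absorbance. Enzyme dispensed at 20 nM; compound exposure 15 min at room temperature before reaction start.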
RE007 growth inh = less growth of the S. pombe RE007 Vpr strain; S. pombe RE007 Vpr strain, BacTiter-Glo ATP luminescence, 24 h; Potency, µM (top dose mostly 92.2 µM), for the others: at the top dose activity change, negative = less growth, usual class: inhibitors; 360,000 compounds, 0.21% hits; AID 651644; active means well fitted falling curve with a large enough effect; inconclusive means small, poorly fitted or top-dose-only effect; inactive means no such curve, though single readings can be large or run the other way; further: nearly all actives have a fitted effect of over 50% in size
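Fission yeast RE007 carrying one integrated HIV-1 vpr copy, seeded at OD 0.01 in PMG+AL medium with 23 nL pinned compound. Grown 24 h at 30 degrees; viability read by BacTiter-Glo luminescence after 5 min.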
AmpC detergent = AmpC beta-lactamase inhibition with detergent present; P00811; AmpC hydrolysis of nitrocefin, absorbance 480 nm, 0.01% Triton; Potency, µM (highest dose often 114 µM), inactives show at the highest dose activity change, negative = inhibition, usual class: inhibitors; 370,000 compounds, 0.041% hits; AID 485294;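 further: 0% = no-compound wells and -100% = no-enzyme wells; nearly all actives have a fitted effect of over 25% in size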
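AmpC (5.3 nM in the dispensed reagent) in 20 mM phosphate pH 7.0 with 0.01% (detergent screen) or 0.0001% Triton X-100 was preincubated with compounds for 15 min at room temperature. Nitrocefin was then added from an 800 uM solution, and hydrolysis was followed at 480 nm.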
* hit, by the source's call; u = inconclusive; x = no result given; [ ] = remark or other dose. Sampled rows, rich in hits. Any-hit rate of the full collection: about 3.4%. Unless noted, the call rests on the fitted dose curve; in most records, active means well fitted curve in the direction sought with a large enough effect; inconclusive means small, poorly fitted or top-dose-only effect, or another doubt; inactive means no such curve, though single readings can be large; an effect the other way counts as inactive or inconclusive. Unless noted, on the % scale 0 is the no-effect control and ±100 the full control effect; potency means the concentration at half of the fitted maximal effect.

SMILES	Giardia FBPA inh	AmpC no deterg	Sm TGR inh	RE007 growth inh	AmpC detergent
COc1cc(CN2C(=O)NC(=O)C3(Cc4cc(C)ccc4N(C)C3)C2=O)cc(OC)c1 (centres undefined)	-15%	-58%	u	11%	0%
CC(=O)c1cccc(NC(=O)c2ccc3c(c2)CCN3S(=O)(=O)c2ccccc2)c1	-2%	-39%	-17%	-5%	-2%
Cc1cccc(CS(=O)(=O)Cc2ccc(C(=O)NCc3ccco3)o2)c1	2%	2%	u	5%	-1%
CCOc1ccc(/C=N/NC(=O)C2CC2)c(OCC)c1	x	9%	-2%	-9%	-5%
COc1ccccc1NC(=O)c1ccc(NC(=O)CSc2nnnn2C)cc1	-3%	-19%	5.6µM*	14%	-13%
O=C(CCO)c1ccc(O)cc1	-14%	-29%	18µM*	10%	5%
Cc1ccc2oc(-c3ccccc3C(=O)O)cc(=O)c2c1	10%	-13%	19%[11.4 µM]	-3%	-19%
Cc1c(Cl)cccc1NC(=O)NCc1ccccn1	2%	1%	40µM*	11%	6%
Cc1ncc(CO)c2c1Oc1nc(-c3ccccc3)nc(SCC(=O)N3CCOCC3)c1C2	x	117%	32µM*	12%	-6%
COc1ccc(NC(=S)NC(=O)/C=C/c2ccco2)cc1	7%	16µM*	10µM*	3%	8%
COc1ccc(N(C(=O)c2ccncc2)S(=O)(=O)c2cccc([N+](=O)[O-])c2)cc1	x	26%	32µM*	-17%	-4%
COc1ccc(N2CCN(C(=O)c3ccc4c(c3)NC(=O)C(CSCc3c(F)cccc3Cl)N4)CC2)cc1 (centres undefined)	-9%	-16%	56µM*	x	u
COCCCN1C(=O)C2C(C(=O)Nc3cc(C)cc(C)c3)C3C=CC2(O3)C1C(=O)NC1CCCCC1 (centres undefined)	u	11%	40µM*	-6%	-10%
CC(=O)Nc1ccc(NC(=O)c2nc(S(=O)(=O)Cc3ccc(F)cc3)ncc2Cl)cc1	x	x	3.2µM*	x	u
COc1ccc(NS(=O)(=O)c2ccc(NC(=O)CCNS(=O)(=O)c3ccc(C)cc3)cc2)cc1	3%	-6%	0%	5%	-13%
Cc1cc(C)n(-c2ccc(C(=O)Nc3nnc(C4CC4)s3)cc2)n1	-2%	-17%	-3%	6%	u
CCOC(=O)c1c(C)oc2c1c(CN1CCN(CCO)CC1)c(O)c1ccccc12	u	41%	0.28µM*	-10%	6%
CC(/C=C/c1ccc(C)o1)=C\C(=O)O	6%	1%	7.9µM*	-19%	-1%
CC12CCC(=O)N1C(C(=O)Nc1cccc(S(=O)(=O)N3CCCCC3)c1)CS2 (centres undefined)	x	-18%	2%	-6%	-6%
CCC(c1nnnn1Cc1ccccc1)N1CCC2(CC1)C(=O)NCN2c1ccccc1 (centres undefined)	x	x	x	2%	x
N#CC1=C(N)Oc2ccc3ccccc3c2C1c1cccnc1 (centres undefined)	-6%	-14%	40µM*	2%	2%
COc1ccc(N(CC(=O)NC2CCCC2)C(=O)Cn2nnc(-c3ccc(C)o3)n2)cc1	1%	7%	-18%	9%	0%
O=S(=O)(Nc1ccc(Cl)cc1NS(=O)(=O)c1ccccc1)c1ccccc1	x	x	x	-1%	x
Cc1ccc(C)c(C(=O)COC(=O)C(C)N2C(=O)C3C4CCC(C4)C3C2=O)c1 (centres undefined)	x	74%	22µM*	-15%	-3%
CC(C)(C)C1=CC(=O)C(N2CCOCC2)=CC1=O	1.8µM*	-13%	-20%	-12%	-13%
SMILES	Giardia FBPA inh	AmpC no deterg	Sm TGR inh	RE007 growth inh	AmpC detergent
O=C(NC1CCC(O)CC1)c1ccc(-c2ccc([N+](=O)[O-])cc2)o1 (centres undefined)	-3%	-7%	1.4µM*	22%	-14%
Cc1noc(C)c1COC(=O)c1cc(S(=O)(=O)N2CCOCC2)ccc1F	x	0%	-7%	1%	-12%
CCOc1ccc(C(=O)NC(=S)NC2CCCC2)cc1[N+](=O)[O-]	-10%	10µM*	u	8%	u
CCc1ccc(OC(=O)/C=C/c2ccco2)cc1	6%	-28%	28µM*	5%	-15%
CC[C@@]12C(=O)N(c3cccc(Br)c3)C(=O)N1[C@H](c1ccc(F)cc1)[C@@H]1C(=O)N(C3CCCCC3)C(=O)[C@@H]12	x	125%	0%	-4%	u
CCOc1ccc(C)cc1S(=O)(=O)Nc1ccc(Cl)cn1	12%	-24%	2%	5%	u
Cc1c(NC2=C(Cl)C(=O)N(c3ccccc3)C2=O)c(=O)n(-c2ccccc2)n1C	u	-31%	u	-23%	0%
O=C(Nc1ccc2nc(-c3cccs3)c(-c3cccs3)nc2c1)N1CCOCC1	u	136%	-20%	-6%	-12%
CCOC(=O)CSc1nc2ccccc2c(=O)n1CCCCCC(=O)NCc1ccco1	0%	46%	-9%	-2%	u
O=C(CSc1cccc[n+]1[O-])c1cc2ccccc2o1	u	-15%	17%[11.4 µM]	8.9µM*	7%
COc1ccc(-c2ccc(NC(=O)c3ccco3)cc2)nn1	x	-21%	50µM*	u	-14%
Cc1cc2c3c([nH]c2cc1S(=O)(=O)NCc1ccc(CN2CCCCCC2)o1)CC(C)(C)CC3=O	-23%	-9%	0%	-5%	-7%
CN(C)/C=N/c1sc2c(c1C(N)=O)CCCC2	-1%	-2%	-2%	6%	0%
CN(C)S(=O)(=O)c1cc(NC(=O)COC(=O)Cc2ccc(Br)cc2)ccc1Cl	-6%	-14%	-9%	5%	0%
CC1(C)CC(=O)C(C=Nc2cccnc2)=C(O)C1	3%	-6%	5%	u	2%
O=[N+]([O-])c1ccc(-n2nnnc2-c2ccccc2)cc1	2%	-19%	-1%	-5%	-3%
O=c1sc(/C=N/Nc2ccccc2)c(Cl)n1Cc1ccccc1	3%	-31%	7.9µM*	-7%	4%
NN1C(=O)/C(=C\c2ccco2)SC1=S	6.3µM*	-27%	11µM*	u	-5%
CCCNC(=O)Cn1sc2nc(C)cc(C)c2c1=O	-18%	u	u	u	79µM*
CCn1cc(C(=O)NCC(C)C)c(=O)c2cc(F)c(N3CCN(C(=O)c4ccco4)CC3)cc21	12%	30%	1%	0%	-10%
Cc1cc(-c2ccc(C(C)C)c(S(=O)(=O)NCc3ccco3)c2)on1	10%	-36%	u	10%	u
C#CCNC(=O)C1=C[C@H](c2ccc3c(c2)OCO3)[C@@H](CCCO)[C@H](OCC)O1	-8%	20%	45µM*	13%	9%
COc1cccc(CNCCO)c1OCc1ccc(Cl)cc1	-4%	-3%	47%	4%	-13%
CN1c2ccccc2C(C)(C)C12C=Nc1c(ccc3ccccc13)O2 (centres undefined)	11µM*	25µM*	20µM*	u	u
CC(=O)c1cccc(N2Cc3ccccc3C2=NC(=O)CCl)c1	-26%	-3%[2.29 µM]	18µM*	-2%	-8%
c1ccc(-c2ccccc2OCCOCCN2CCOCC2)cc1	14µM*	42%	6%	-11%	-1%
C=CCn1c(SCC(=O)c2ccc(CNC(C)=O)o2)nc2ccccc2c1=O	-15%	40%	u	-2%	-1%
